{"source": "PubChem BioAssay (NCATS)", "key": {"[1]": {"system": "Zika virus NS2B-NS3 protease (unlinked complex)", "test": "Primary screen GU Rhodamine qHTS for Zika virus inhibitors: Unlinked NS2B-NS3 protease assay (AID 1347159); also: nearly all actives have a fitted effect of over 60% in size", "outline": "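A qHTS format was used, with compound concentrations ranging up to 114 microM. Each compound was preincubated with 25 nM NS2B-NS3 protease, and the substrate was then added at 1.5 microM. Curves were fitted with a 4-parameter Hill model.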"}, "[2]": {"system": "Zika virus NS2B-NS3 protease (linked construct)", "test": "Primary screen NINDS Rhodamine qHTS for Zika virus inhibitors (AID 1347160); also: nearly all actives have a fitted effect of over 55% in size", "outline": "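Kinetic fluorescence (Ex 480 nm, Em 540 nm) over 15 min with 1.5 microM Rhodamine110 peptide and 25 nM linked protease.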"}}, "note": "Records with an inconclusive call do not appear. Where a call stands in place of a potency, no number is given. Values without a mark were called inactive. Activity calls are given as the source filed them. Calls follow the shape of the dose curve; as a rule, active = well fitted inhibition curve with a large enough effect; inconclusive = small, poorly fitted or top-dose-only effect; inactive = no such curve, though single readings can be large or run the other way."}
{"compound": "CC(=O)O[C@@H]1[C@H](O)[C@@H](O[C@@H]2O[C@@H](C)[C@H](O[C@@H]3OC[C@@H](O)[C@H](O[C@@H]4OC[C@@H](O)[C@H](O)[C@H]4O)[C@H]3O)[C@@H](O[C@@H]3O[C@H](CO)[C@@H](O)[C@H](O)[C@H]3O)[C@H]2O)[C@H](OC(=O)[C@]23CCC(C)(C)C[C@H]2C2=CCC4[C@@]5(C)CC[C@H](O[C@@H]6O[C@H](C(=O)O)[C@@H](O)[C@H](O[C@@H]7OC[C@@H](O)[C@H](O)[C@H]7O)[C@H]6O[C@@H]6O[C@H](CO)[C@H](O)[C@H](O)[C@H]6O)[C@@](C)(C=O)C5CC[C@@]4(C)[C@]2(C)CC3)O[C@@H]1C", "note": "(some centres not stated)", "values": [{"measurement": "activity change, negative = inhibition", "setting": "[1]", "result": "-1.88% [at 19.1 µM]"}, {"measurement": "activity change, negative = inhibition", "setting": "[2]", "result": "7.65% [at 10.7 µM]"}]}
{"compound": "CC(C)[C@H]1CC[C@@]2(O)COC(=O)[C@H]2[C@@H]1/C=C(\\CO)C(=O)O", "values": [{"measurement": "Potency", "setting": "[1]", "result": "inactive"}, {"measurement": "Potency", "setting": "[2]", "result": "inactive"}]}
{"compound": "CC(=O)O[C@@H]1[C@@H](O)[C@H](C)O[C@@H](O[C@H]2[C@@H]3C=CO[C@@H](O[C@@H]4O[C@H](CO)[C@@H](O)[C@H](O)[C@H]4O)[C@@H]3[C@@]3(CO)O[C@@H]23)[C@@H]1OC(=O)/C=C/c1ccccc1", "values": [{"measurement": "Potency", "setting": "[1]", "result": "inactive"}, {"measurement": "Potency", "setting": "[2]", "result": "inactive"}]}
{"compound": "CC(O)c1cc(C(=O)N[C@@H](C)Cn2ccc(-c3ccc(C#N)c(Cl)c3)n2)n[nH]1", "note": "(some centres not stated)", "values": [{"measurement": "Potency", "setting": "[1]", "result": "inactive"}, {"measurement": "Potency", "setting": "[2]", "result": "inactive"}]}
{"compound": "Cc1cccc(-c2[nH]c(Cc3cccc(C(N)=O)c3)nc2-c2ccc3nccnc3c2)n1", "values": [{"measurement": "Potency", "setting": "[1]", "result": "inactive"}, {"measurement": "Potency", "setting": "[2]", "result": "inactive"}]}
{"compound": "C=C(C)[C@@H]1CC[C@]2(C)CC[C@]3(C)[C@H](CC[C@@H]4[C@@]5(C)CC[C@@H](O)C(C)(C)[C@@H]5CC[C@]43C)[C@@H]12", "values": [{"measurement": "Potency", "setting": "[1]", "result": "inactive"}, {"measurement": "Potency", "setting": "[2]", "result": "inactive"}]}
